Measurements taken from PubChem BioAssay AID651768 (National Center for Advancing Translational Sciences (NCATS), 2012).
The whole screen tested about 360,000 compounds, of which about 1,700 (0.47%) were called active. Another 2% or so got no clear call; they are omitted. The sample holds actives, similar compounds and a random draw of the others, so the mix is not that of the screen. Calls come from the whole dose curve; as a rule, active = well fitted inhibition curve with a large enough effect; inconclusive = small, poorly fitted or top-dose-only effect; inactive = no such curve, though single readings can be large or run the other way.

Molecular target: Bifunctional 3'-5' exonuclease/ATP-dependent helicase WRN (Homo sapiens) (UniProt Q14191)
Assay: qHTS for Inhibitors of WRN Helicase; note: nearly all actives have a fitted effect of over 55% in size
Details: WRN helicase unwinding, fluorescent forked duplex, kinetic; series mostly up to 114 µM; activity change, negative = inhibition: at the top concentration
Source text: Inhibition of DNA repair is proposed as a strategy for combating cancer. Synthetic lethality is an approach that exploits preexisting DNA repair deficiencies in certain tumors to develop inhibitors of DNA repair pathways that compensate for the tumor-associated DNA repair deficiency. Because helicases play critical roles in the DNA damage response and in DNA repair, particularly in actively dividing and replicating cells, characterization of synthetic lethal relationships of DNA helicases may be of value in developing improved anticancer treatment strategies; moreover, small molecules that specifically target a given DNA helicase may be useful for understanding its role in cellular nucleic acid metabolism. The goal of this project is to identify small molecule, non-covalent chemical inhibitors of the Werner syndrome (WS) helicase (WRN), which plays an important role in cell proliferation, the replication stress response, and DNA repair. […] The WRN gene product that is defective in the chromosomal instability disorder has DNA helicase and exonuclease activities and interacts with a number of nuclear proteins to maintain genomic stability. We will employ an optimized high-throughput screening assay that utilizes a fluorescence intensity modulation scheme with a fluorophore and quencher positioned near one another within a duplex deoxyoligonucleotide that contains a single forked structure. After a high-throughput screen of the ~350,000-member Molecular Libraries Small Molecule Repository (MLSMR) collection, followed by data analysis and hit selection, a panel of confirmatory, as well as secondary and ternary, assays will be employed to identify high-confidence WRN inhibitors. Structure-activity relationships will be investigated for the top candidate inhibitor series through medchem expansion. These are the results of the primary screening campaign against the MLSMR. NIH Chemical Genomics Center [NCGC] NIH Molecular Libraries Probe Centers Network [MLPCN] MLPCN Grant: MH096530 Assay Submitter (PI): Robert Brosh, National Institute of Aging
Three muL of reagents (buffer in columns 3 and 4 as negative controls; WRN at 20 nM final concentration in columns 1 and 2 as positive controls; columns 5-48 as test reactions) will be dispensed into a 1536-well Greiner black plate via solenoid-valve based nanoliter dispensers. Compounds (23 nL each in columns 5-48) and control (23 nL each in column 2 as dose-response) will be transferred via a Kalypsys pintool equipped with a 1536-pin array. Plates will be incubated for 15 min at room temperature, and then 1 µL of substrate (100 nM forked duplex oligonucleotide and 2 mM ATP final concentrations) will be added to start reaction, and plate will be transferred into a ViewLux high-throughput CCD imager where reaction progress is measured in kinetic mode using standard red-fluorescence optics (excitation filter 525 nm, emission filter 598 nm).
% is set by controls: 0 for no effect and ±100 for the full control effect; potency is the fitted concentration of half-maximal effect.

Chain of Bifunctional 3'-5' exonuclease/ATP-dependent helicase WRN (Homo sapiens) (Q14191 whole entry, looked up): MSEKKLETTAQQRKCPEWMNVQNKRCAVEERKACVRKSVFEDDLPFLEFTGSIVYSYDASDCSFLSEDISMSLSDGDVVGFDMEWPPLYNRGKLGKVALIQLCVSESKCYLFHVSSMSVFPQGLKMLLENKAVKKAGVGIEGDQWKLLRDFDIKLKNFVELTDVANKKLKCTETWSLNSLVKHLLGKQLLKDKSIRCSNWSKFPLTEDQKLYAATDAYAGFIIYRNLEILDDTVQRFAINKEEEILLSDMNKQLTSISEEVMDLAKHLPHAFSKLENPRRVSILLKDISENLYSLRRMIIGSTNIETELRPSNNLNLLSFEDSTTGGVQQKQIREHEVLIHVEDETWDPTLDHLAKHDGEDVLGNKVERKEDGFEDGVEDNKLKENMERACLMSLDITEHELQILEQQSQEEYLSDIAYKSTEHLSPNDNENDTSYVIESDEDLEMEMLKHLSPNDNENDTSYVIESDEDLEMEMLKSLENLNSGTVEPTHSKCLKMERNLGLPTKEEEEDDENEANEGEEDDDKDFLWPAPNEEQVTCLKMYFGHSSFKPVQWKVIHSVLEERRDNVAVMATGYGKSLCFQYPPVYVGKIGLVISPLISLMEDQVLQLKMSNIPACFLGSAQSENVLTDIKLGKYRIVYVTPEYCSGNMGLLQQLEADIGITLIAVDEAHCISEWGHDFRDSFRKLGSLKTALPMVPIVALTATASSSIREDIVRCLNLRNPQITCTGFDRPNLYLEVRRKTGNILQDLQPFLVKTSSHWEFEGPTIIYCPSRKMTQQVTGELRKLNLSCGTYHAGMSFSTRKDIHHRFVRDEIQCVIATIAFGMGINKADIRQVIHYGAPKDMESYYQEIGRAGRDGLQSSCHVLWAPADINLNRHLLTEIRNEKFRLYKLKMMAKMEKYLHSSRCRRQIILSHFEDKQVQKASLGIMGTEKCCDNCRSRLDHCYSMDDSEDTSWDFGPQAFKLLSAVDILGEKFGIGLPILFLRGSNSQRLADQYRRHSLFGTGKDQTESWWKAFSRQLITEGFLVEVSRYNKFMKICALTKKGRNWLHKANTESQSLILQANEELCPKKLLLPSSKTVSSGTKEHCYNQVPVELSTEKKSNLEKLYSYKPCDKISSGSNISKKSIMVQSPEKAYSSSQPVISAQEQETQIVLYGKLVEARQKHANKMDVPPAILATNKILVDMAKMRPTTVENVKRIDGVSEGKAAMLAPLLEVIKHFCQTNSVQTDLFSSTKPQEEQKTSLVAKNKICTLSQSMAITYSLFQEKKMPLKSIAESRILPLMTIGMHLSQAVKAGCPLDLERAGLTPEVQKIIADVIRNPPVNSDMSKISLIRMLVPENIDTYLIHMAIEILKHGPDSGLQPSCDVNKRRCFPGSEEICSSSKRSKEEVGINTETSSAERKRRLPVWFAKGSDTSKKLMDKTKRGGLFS

**Q.** For `COc1ccc(N2C(=O)/C(=C/c3ccco3)C(=O)NC2=S)cc1`, which Potency is on record?
**A.** 17.8 µM (active)

**Q.** How did the “activity change, negative = inhibition” value turn out when `Cc1c(C(=O)O)cccc1-n1c(C)cc(/C=C2\C(=O)NC(=O)N(c3ccc4c(c3)OCO4)C2=O)c1C` was run?
**A.** -16.1% [at 11.6 µM] (inactive)

**Q.** For `O=C1NC(=O)N(c2ccccc2)C(=O)/C1=C/c1ccc([N+](=O)[O-])s1`, which Potency is on record?
**A.** 28.2 µM (active)

**Q.** Which “activity change, negative = inhibition” value does the source give for `COc1ccc(CCn2c(O)c(C=NCCCn3ccnc3)c(=O)[nH]c2=O)cc1OC` here?
**A.** 6.66% (inactive)

**Q.** With `O=C1N=c2ccccc2=C/C1=C\c1c(O)[nH]c(=S)[nH]c1=O` as the molecule, how does the “activity change, negative = inhibition” value read?
**A.** -30.7% (inactive)

**Q.** `COC(=O)C[C@H]1CC[C@H]2NC[C@@H](O)COC[C@@H]2O1` was tested. Which “activity change, negative = inhibition” value did it give?
**A.** 2.11% (inactive)

**Q.** With `CC(=O)C1(O)CCC2C3CCC4=C(Cl)C(=O)CCC4(C)C3CCC21C` (stereo not given) as the molecule, how does the “activity change, negative = inhibition” value read?
**A.** 0.713% (inactive)

**Q.** With `COc1ccc(-n2nnnc2C(c2cccc3ccccc23)N2CCC(n3c(=O)[nH]c4ccccc43)CC2)cc1` (stereo not given) as the molecule, how does the “activity change, negative = inhibition” value read?
**A.** -2.03% (inactive)

**Q.** Which “activity change, negative = inhibition” value does the source give for `CSC1=NP(=S)(SC)N(C)c2nc3n(c21)CCC3` (stereo not given) here?
**A.** 7.66% (inactive)

**Q.** How did the “activity change, negative = inhibition” value turn out when `O=c1c2ccccc2nc(CBr)n1-c1ccc(Cl)cc1` was run?
**A.** 11.3% (inactive)

**Q.** Which “activity change, negative = inhibition” value does the source give for `COC(=O)CN(CCCl)P1(=O)OCCCN1CCCl` (stereo not given) here?
**A.** 1.67% (inactive)

**Q.** Which “activity change, negative = inhibition” value does the source give for `N#Cc1ccc(Cn2cc(C(=O)c3ccco3)c3ccccc32)cc1` here?
**A.** -15.2% (inactive)

**Q.** With `COc1ccc(-c2nn(CCC#N)cc2C(=O)Nc2ccc(C(C)=O)cc2)cc1` as the molecule, how does the “activity change, negative = inhibition” value read?
**A.** 1.6% (inactive)

**Q.** Which Potency does the source give for `CC1(C)C(c2ccccc2)=NC(c2cccnc2)=[N+]1[O-]` here?
**A.** 50.1 µM (active)

**Q.** For `COc1ccccc1N=Nc1c(O)[nH]c(=S)[nH]c1=O`, which “activity change, negative = inhibition” value is on record?
**A.** -24.1% (inactive)

**Q.** With `CCCCCCCCCCCCn1ccc(=N)cc1` as the molecule, how does the “activity change, negative = inhibition” value read?
**A.** -5.13% (inactive)

**Q.** With `CCOc1ccc(-c2cc(C)[n+](CCN(CC)CC)c(-c3ccc(OCC)cc3)c2)cc1` as the molecule, how does the “activity change, negative = inhibition” value read?
**A.** -8.79% (inactive)

**Q.** How did the “activity change, negative = inhibition” value turn out when `C=CCN1C(=O)NC(=O)/C(=C/c2ccc(OCC(=O)Nc3ccc(C)cc3)cc2)C1=O` was run?
**A.** -8.42% (inactive)

**Q.** `CC(C)(C)[C@]1(O)C[C@@H]2OC(=O)C[C@@]23C(=O)O[C@@H]2OC(=O)[C@H](O)[C@]213` was tested. Which “activity change, negative = inhibition” value did it give?
**A.** -2.59% (inactive)

**Q.** For `CC(=O)N1CN2CN(C(C)=O)CC(C(=O)c3ccc(Br)cc3)(C2)C1`, which “activity change, negative = inhibition” value is on record?
**A.** -1.58% (inactive)

**Q.** Which “activity change, negative = inhibition” value does the source give for `O=c1[nH]c(O)c(C=Nc2cc(F)cc(F)c2)c(=O)[nH]1` here?
**A.** 2.85% (inactive)

**Q.** Which “activity change, negative = inhibition” value does the source give for `O=C1NC(=O)N(CCc2ccc(F)cc2)C(=O)/C1=C/C=C/c1ccccc1` here?
**A.** -13.3% (inactive)

**Q.** With `CC(Cc1ccccc1)NCCC(c1ccccc1)c1ccccc1` (stereo not given) as the molecule, how does the “activity change, negative = inhibition” value read?
**A.** -1.92% (inactive)

**Q.** For `CC(C)(C)c1ccc(CN2C(=O)CN=C(c3ccccc3)c3ccccc32)cc1`, which “activity change, negative = inhibition” value is on record?
**A.** -15.4% (inactive)

**Q.** Which Potency does the source give for `O=C(O)COc1ccccc1/C=C1\C(=O)NC(=O)N(CCC2=CCCCC2)C1=O` here?
**A.** 39.8 µM (active)

**Q.** For `O=C(O)CCn1cc(C=C2C(=O)NC(=S)NC2=O)c(-c2cccc(Br)c2)n1`, which Potency is on record?
**A.** 31.6 µM (active)

**Q.** For `C=C(C)C1(CCCC)C(=O)NC(=S)NC1=O`, which “activity change, negative = inhibition” value is on record?
**A.** 0.947% (inactive)

**Q.** How did the “activity change, negative = inhibition” value turn out when `COC(=O)C1=C(c2cccc(OCc3ccccc3)c2)C[C@@H]2CC[C@H]1N2C(=O)NNCc1ccccc1` was run?
**A.** -8.99% (inactive)

**Q.** Which “activity change, negative = inhibition” value does the source give for `O=C(CN1CCCC1=O)NCCc1ccccc1` here?
**A.** 0.395% (inactive)

**Q.** For `O=C1NC(=O)N(c2ccc(F)cc2)C(=O)/C1=C/c1ccc2c(c1)CCCN2Cc1ccccc1`, which activity change, negative = inhibition is on record?
**A.** -26.4% [at 57.1 µM] (inactive)

**Q.** `CN(C)CC1CCCCC1OC(=O)c1ccc(Cl)c(Cl)c1` (stereo not given) was tested. Which “activity change, negative = inhibition” value did it give?
**A.** 9.28% (inactive)

**Q.** `COc1ccccc1N=C1SCCCN1C` was tested. Which “activity change, negative = inhibition” value did it give?
**A.** 3.59% (inactive)

**Q.** For `CCOP(=O)(OCC)C(NC(=O)c1ccc(C)cc1)C(Cl)(Cl)Cl` (stereo not given), which “activity change, negative = inhibition” value is on record?
**A.** 13.7% (inactive)

**Q.** How did the “activity change, negative = inhibition” value turn out when `COc1ccc(S(=O)(=O)NCc2ccc(C(=O)N3CCC4(CC3)OCCO4)cc2)cc1` was run?
**A.** 3.75% (inactive)

**Q.** `OCC#CC[N+]1(CC#Cc2ccccc2)CCCC1` was tested. Which “activity change, negative = inhibition” value did it give?
**A.** -12.6% (inactive)

**Q.** `CCCOC(=O)C1C2c3ccccc3C(c3ccccc32)C1C(=O)O` (stereo not given) was tested. Which “activity change, negative = inhibition” value did it give?
**A.** -3.12% (inactive)

**Q.** How did the “activity change, negative = inhibition” value turn out when `CC(Cc1cccs1)NCc1ccc(Cl)cc1` (stereo not given) was run?
**A.** -4.04% (inactive)

**Q.** `O=C1CC(=O)N(Cc2ccccc2)C(=O)N1CCCCCCN1C(=O)CC(=O)N(Cc2ccccc2)C1=O` was tested. Which Potency did it give?
**A.** 28.2 µM (active)

**Q.** Which “activity change, negative = inhibition” value does the source give for `Clc1cccc(Cl)c1Cl` here?
**A.** -11.3% (inactive)

**Q.** `O=C1NC(=O)N(Cc2ccco2)C(=O)/C1=C\c1ccc(-c2ccc(F)cc2)o1` was tested. Which Potency did it give?
**A.** 31.6 µM (active)

**Q.** For `O=C(N/N=C/c1c(O)n(C2CC2)c(=S)[nH]c1=O)c1ccccc1`, which “activity change, negative = inhibition” value is on record?
**A.** -24% (inactive)

**Q.** Which Potency does the source give for `O=c1[nH]c(=S)[nH]c(O)c1/C=C1\C=Nc2ccccc21` here?
**A.** 50.1 µM (active)

**Q.** Which “activity change, negative = inhibition” value does the source give for `O=C(Cc1ccc(Cl)cc1)NCCN1CCN(C(=O)Cc2ccc(Cl)cc2)CC1` here?
**A.** 5.8% (inactive)

**Q.** `COc1ccc(-c2nc(CS(=O)CC(=O)N3CCC4(CC3)OCCO4)c(C)o2)cc1` (stereo not given) was tested. Which “activity change, negative = inhibition” value did it give?
**A.** -1.12% (inactive)

**Q.** For `CCOC(=O)[C@]12Cc3ccccc3[C@H]1N(C1CCCCC1)C(=O)c1cc(OC)ccc12`, which “activity change, negative = inhibition” value is on record?
**A.** -0.682% (inactive)

**Q.** How did the “activity change, negative = inhibition” value turn out when `O=c1[nH]c2ccccc2n1C1CCN(C(c2ccccc2)c2nnnn2Cc2ccccc2)CC1` (stereo not given) was run?
**A.** -7.52% (inactive)

**Q.** How did the Potency turn out when `Cc1cccc(N2C(=O)NC(=O)/C(=C\c3cnn(-c4ccccc4)c3)C2=O)c1` was run?
**A.** 50.1 µM (active)

**Q.** Which “activity change, negative = inhibition” value does the source give for `CCOC(=O)[C@]12Cc3cc(OC)ccc3[C@H]1N(C(C)C)C(=O)c1ccccc12` here?
**A.** -1.64% (inactive)

**Q.** Which Potency does the source give for `Cc1ccc2c(c1)=C/C(=C\c1c(O)[nH]c(=O)[nH]c1=O)C(=O)N=2` here?
**A.** 39.8 µM (active)

**Q.** For `CCCCCn1c(=O)c(C(=O)Nc2c(C)n(C)n(-c3ccccc3)c2=O)c(O)c2ccccc21`, which “activity change, negative = inhibition” value is on record?
**A.** -9.8% (inactive)
